Rows were chosen to be rich in hits. Some 2.1% of all compounds tested hit in one or more screens of this group.
aSyn yeast inh: rescues yeast growth from alpha-synuclein toxicity; Yeast expressing alpha-synuclein, growth rescue, BacTiter-Glo, 24 h; Potency, µM (top dose mostly 46.1 µM), without a hit: at the highest dose growth rescue (activation), usual class: activators; 370,000 compounds, 0.14% hits; AID 652106; note: % of control where 0% means no effect; nearly all actives have a fitted effect of over 65% in size
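Readout is rescue of growth in alpha-synuclein-expressing yeast, so inhibitors of toxicity appear as activators. Growth after 24 hr at 30 deg C in galactose medium is quantified by luminescence.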
FUS yeast rescue: FUS proteinopathy suppression in yeast | Potency, µM (doses to about 76.6 µM), most hits filed as activators | 390,000 compounds, 0.24% hits | S. cerevisiae FUS-expressing, growth rescue, OD600, 24 h | AID 1347120;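 note: plate controls were DMSO vehicle for no effect and reference control for full effect; nearly all actives have a fitted effect of over 55% in size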
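Steps: raffinose overnight preculture; dilution to OD 0.005 in 2% galactose minimal medium; compound addition (concentration series); 24hr at 30C, 99% humidity; absorbance read at 600 nm.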
Abeta yeast res: A-beta toxicity reversal in yeast; Potency, µM (highest dose often 46.1 µM), actives largely listed as activators; 410,000 compounds, 0.063% hits; yeast expressing A-beta42, growth rescue, OD600, 48 h; response scale: 0% DMSO, 100% iron-clioquinol control; AID 1347071; note: nearly all actives have a fitted effect of over 55% in size
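Growth rescue measured by 600 nm absorbance after 48 h yeast culture at 30 C with compound. Values normalized between DMSO and an equimolar ferric chloride plus clioquinol control.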
TDP-43 yeast inh: inhibitors of TDP-43 toxicity in yeast. TDP-43 expressing yeast growth rescue, BacTiter-Glo, 24 h. Potency, µM (series often up to 46.1 µM), inactives show top-dose growth rescue (activation), actives largely listed as activators. 410,000 compounds, 1.8% hits. AID 652104; note: % of control where 0% means no effect; nearly all actives have a fitted effect of over 50% in size
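Yeast expressing TDP-43 (pregrown in raffinose, seeded at OD600=0.02 in galactose medium) exposed to compounds 24 hr at 30 deg C. Growth read by BacTiter-Glo luminescence; rescue of toxicity appears as increased signal.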
Active calls of the source: *; i = inactive; ? = inconclusive; / = not tested or not shown; [ ] = dose if it differs, or a comment. Calls come from the whole dose curve; as a rule, active = well fitted curve in the direction sought with a large enough effect; inconclusive = small, poorly fitted or top-dose-only effect, or another doubt; inactive = no such curve, though single readings can be large; an effect the other way counts as inactive or inconclusive. Potency is the fitted concentration of half-maximal effect.

SMILES | aSyn yeast inh | FUS yeast rescue | Abeta yeast res | TDP-43 yeast inh
CCN(CC)CCCNC(=O)c1cn(CC)c2ccc(S(=O)(=O)N3CCC(C)CC3)cc2c1=O | / | i | i | 1%
O=C(/C=C/c1ccco1)NC(=S)Nc1ccccc1N1CCCC1 | 0% | ? | ? | 22µM*
Cc1ccc(C)c(Cn2c(=O)n(CC3CCC(C(=O)N4CCOCC4)CC3)c(=O)c3sccc32)c1 (stereo not drawn) | / | i | i | 25%
O=C(COC(=O)C12CC3CC(CC(C3)C1)C2)NCC1CCCO1 (stereo not drawn) | 0% | / | / | /
COc1ccc(-c2nnc(SC(C)C(=O)O)o2)cc1 (stereo not drawn) | 3% | i | i | 2%
O=C(CCCn1c2ccccc2c(=O)c2ccccc21)Nc1cccc(Cl)c1 | / | ? | i | 35µM*
CC(=O)C(=Cc1cn(-c2ccccc2)nc1-c1ccccc1)C(C)=O | 4% | i | i | 14µM*
CCCCCCCCCCOC(=O)Cn1c(COc2ccccc2C)[n+](C)c2ccccc21 | -52% | 40µM* | i | /
O=C(O)c1ccc(OS(=O)(=O)c2ccc(Cl)s2)cc1 | 5% | i | i | 14µM*
CCOc1ccc(-n2c(SCC(=O)Nc3ccc(S(=O)(=O)Nc4cc(C)nc(C)n4)cc3)nnc2-c2ccncc2)cc1 | / | i | / | /
COc1ccc2c(c1)c(C(C)=O)c(C)n2CCc1ccc(OC)c(OC)c1 | 2% | i | i | 20µM*
C[C@H](CO)N1C[C@H](C)[C@@H](CN(C)S(=O)(=O)c2cccs2)Oc2c(NC(=O)NC3CCCCC3)cccc2C1=O | -2% | 14µM* | i | 5%
Cc1cc(Nc2cc(F)ccc2C)nc(-n2nc(C)cc2C)n1 | / | i | ? | ?
Cc1ccc(C)c2sc(N3CCN(C(=O)C(C)(C)C)CC3)nc12 | / | i | i | 35µM*
COc1cccc(C(C)(O)c2nc(-c3ccc(C)c(C)c3)cs2)c1 (stereo not drawn) | -14% | i | i | 14µM*
O=C1OC(c2cccc3c(F)cccc23)c2ccccc21 (stereo not drawn) | 8% | i | i | 20µM*
COc1cccc(NC(=O)Nc2c(-c3ccc(C)cc3)nc3ncccn23)c1 | / | i | / | /
Cc1ccccc1-c1ccnc2c(-c3ccc(F)cc3)c(C)nn12 | / | i | i | ?
Cc1ccc(-c2ccc(/C=C(\C#N)C(N)=S)n2C)cc1 | -5% | i | i | 0%
COc1ccccc1Nc1ncnc2c1nc1n2CCCCC1 | / | i | i | 12%
Cc1ccccc1S(=O)(=O)NC(=O)C1(C)CCN1C(=O)C1(c2ccc(Cl)cc2)CCC1 (stereo not drawn) | -23% | ? | i | 25µM*
Cc1ccc(Cl)c2sc(N3CCN(C(=O)C4CC4)CC3)nc12 | / | ? | i | 14µM*
Cn1c(=O)c2c(ncn2CCOc2cccc(Br)c2)n(C)c1=O | 27% | i | i | 14µM*
Cc1nc(NC(C)c2ccccc2)c2c3c(sc2n1)CCC3 (stereo not drawn) | -10% | i | i | 14µM*
O=C(O)c1cccc(COc2cccc3ccccc23)c1 | -52% | i | i | 35µM*
SMILES | aSyn yeast inh | FUS yeast rescue | Abeta yeast res | TDP-43 yeast inh
COc1cccc(-c2cccc(-c3nc(C(=O)NCc4ccc5c(c4)OCO5)cc4c3[C@H](CCO)N(S(=O)C(C)(C)C)C4)c2)c1 (stereo partly drawn) | -53% | 20µM* | i | -19%
COc1ccc(OC)c(S(=O)(=O)NCCc2sc(C)nc2C)c1 | -2% | i | i | 14%
COc1c(C)cc(Br)cc1C(=O)Nc1cccc(NC(=O)c2ccco2)c1 | -20% | / | i | ?
CCCCN(C)C(=O)c1cc2cc3cc(OC)ccc3nc2o1 | 4% | i | i | ?
Cc1[nH]n(-c2ccccc2)c(=O)c1/C=N/N1C(=O)c2ccc3c4c(ccc(c24)C1=O)CC3 | 25µM* | i | 8.9µM* | 5µM*
Cc1ccc(NC(=O)C(C)c2ccc([N+](=O)[O-])cc2)cc1Cl (stereo not drawn) | 2% | i | ? | 11µM*
COc1ccc(C=O)cc1-c1cc(C(C)=O)c2n(c1=O)CCC2 | / | i | / | /
COc1cc(NC(=O)CCS(=O)(=O)c2ccc3c(c2)CC(=O)N3C)cc(OC)c1OC | / | i | i | -9%
CN(C1CCCCC1)S(=O)(=O)c1ccc(SCC(=O)C(C)(C)C)nc1 | ? | i | i | 20µM*
Cc1cc(C)n(-c2nc(Nc3ccccc3C(F)(F)F)nc(-n3nc(C)cc3C)n2)n1 | ? | ? | i | 20µM*
COc1cccc(-n2cc(C(=O)Nc3cc(C)c(Cl)cc3OC)c3ccccc3c2=O)c1 | / | i | i | 20%
